Rows were chosen to be rich in hits. Some 11% of all compounds tested hit in one or more screens of this group.
G9a block: inhibitors of human histone lysine methyltransferase G9a; Q96KQ7; G9a H3K9 monomethylation, AlphaScreen, 2 h; Potency, µM (series often up to 102 µM), for inactives: at the highest dose activity, negative = inhibition, actives largely listed as inhibitors; actives 8.8% (n = 350,000); further: potency means the concentration at half of the fitted maximal effect; nearly all actives have a fitted effect of over 75% in size
Target sequence (Q96KQ7 913-1193 limits assumed): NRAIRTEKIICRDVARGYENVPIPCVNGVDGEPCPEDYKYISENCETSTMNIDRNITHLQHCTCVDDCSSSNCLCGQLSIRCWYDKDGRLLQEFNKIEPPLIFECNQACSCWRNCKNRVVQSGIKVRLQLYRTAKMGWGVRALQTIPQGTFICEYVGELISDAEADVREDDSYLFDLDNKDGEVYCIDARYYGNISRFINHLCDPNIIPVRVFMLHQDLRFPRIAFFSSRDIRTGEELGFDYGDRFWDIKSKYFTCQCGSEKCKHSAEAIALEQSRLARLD
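G9a (20 nM) was preincubated 15 min with compound, then reacted 2 h at room temperature with 500 nM biotin-H3K9 peptide and 20 µM SAM. Monomethyl-H3K9 detected by AlphaScreen using anti-H3K9me1 antibody.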
Tau fluor cs: counter-screen for tau fibril formation inhibitors; Potency, µM (series often up to 57.7 µM), without a hit: at the top dose activity change, negative = decrease; tau K18 P301L Alexa594 fluorescence, heparin fibrillization; AID 1463; actives 0.93% (n = 280,000); further: potency means the concentration at half of the fitted maximal effect; nearly all actives have a fitted effect of over 55% in size
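Human K18 P301L tau (15 uM unlabeled plus 0.24 uM Alexa 594-labeled, final) in 100 mM sodium acetate pH 7 was mixed with compound and 20 uM heparin and incubated 6 hr at 37 C.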
Tau fibril ThT: tau fibrillization inhibition (ThT binding); P10636; recombinant tau K18 P301L, heparin-induced fibrillization, ThT fluorescence; Potency, µM (top dose mostly 57.4 µM), without a hit: at the highest dose activity, negative = inhibition, most hits filed as inhibitors; actives 2.1% (n = 270,000); AID 1460; further: potency means the concentration at half of the fitted maximal effect; nearly all actives have a fitted effect of over 55% in size
Target sequence (P10636 561-689 P618L limits assumed): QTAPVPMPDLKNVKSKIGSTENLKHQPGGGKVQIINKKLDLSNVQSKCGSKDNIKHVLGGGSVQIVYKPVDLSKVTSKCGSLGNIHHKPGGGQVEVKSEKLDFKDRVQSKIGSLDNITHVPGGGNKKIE
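ThT emission at 510 nm, taken 1 hr after adding 30 uM dye, quantifies aggregates formed when 20 uM heparin acts on human tau K18 P301L for 6 hr at 37 C.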
Tau FP inhib: blocks human tau fibril formation measured by polarization. AID 1468. actives 0.39% (n = 280,000). Potency, µM (top dose mostly 57.7 µM), without a hit: top-dose activity, negative = inhibition, most hits filed as inhibitors. K18 P301L tau heparin fibrillization, Alexa594 FP, 6 h; further: potency means the concentration at half of the fitted maximal effect; nearly all actives have a fitted effect of over 55% in size
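Quantitative HTS format: compounds meet 15 uM recombinant K18 P301L tau and Alexa 594-tau tracer in 100 mM sodium acetate pH 7; 20 uM heparin triggers fibrillization at 37 C over 6 hr; FP gives the signal.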
Coupling enz: coupling enzyme interference in Giardia aldolase counter-screen; coupling enzyme system counterscreen, AmpLite Red fluorescence; activity change, negative = inhibition, % at 58.2 µM, hits read low; actives 0.67% (n = 290,000); AID 2472; in the data active means activity change below about -30%
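First, compound is pin-transferred into glyceraldehyde-3-phosphate coupling-enzyme reagent at 57.5 uM final and held 10 min at RT. Next, substrate, coupling system and AmpLite Red are added. After 20 min RT, fluorescence (525/598 nm) is read.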
Sfp inh: inhibitors of Bacillus subtilis Sfp phosphopantetheinyl transferase. Biochemical Sfp PPTase activity, qHTS. Potency, µM, for inactives: largest response in the series, negative = inhibition, most hits filed as inhibitors. actives 3.5% (n = 310,000);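 further: the enzyme is Sfp with the accession as filed and its product quenches rhodamine fluorescence; potency means the concentration at half of the fitted maximal effect; 0% = enzyme reaction without inhibitor and -100% = no enzyme wells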
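Reaction rates are the 30-min fluorescence difference (ex 525, em 598 nm) in wells containing 15 nM Sfp, 5 uM rhodamine-CoA and 12.5 uM BHQ-2-YbbR at pH 7.6 with 10 mM MgCl2.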
* hit, by the source's call; ? = inconclusive; . = not tested or not shown; [ ] = dose if it differs, or a comment. Unless noted, the call rests on the fitted dose curve; in most records, active means well fitted curve in the direction sought with a large enough effect; inconclusive means small, poorly fitted or top-dose-only effect, or another doubt; inactive means no such curve, though single readings can be large; an effect the other way counts as inactive or inconclusive. Unless noted, on the % scale 0 is the no-effect control and ±100 the full control effect.

SMILES	G9a block	Tau fluor cs	Tau fibril ThT	Tau FP inhib	Coupling enz	Sfp inh
CCC(=O)N1C2=C(c3ccccc3[C@@H]1CC(=O)Nc1ccc3ccccc3c1)[C@@H]1C(=O)N(c3ccccc3)C(=O)[C@@H]1[C@H](C)C2	.	-15%[11.6 µM]	-9%[11.5 µM]	-5%[11.6 µM]	-2	-5%
N#Cc1c(-c2ccccc2)cc(-c2cccs2)nc1SCC(=O)O	8.9µM*	.	.	.	21	56µM*
O=C1NC(=O)/C(=C/c2ccco2)N1	6%[0.501 µM]	.	.	.	.	.
CC(=O)c1ccc(N2CCN(S(=O)(=O)c3c(C)[nH]c(C)c3C(=O)N3CCCC3)CC2)cc1	.	.	.	.	3	6%
O=c1c2c(-c3cccs3)csc2ncn1-c1ccccc1	9%[59 µM]	-13%	-10%	-1%	2	-3%
O=C(/C=C/c1c(F)cccc1Cl)N1CCOCC1	.	.	.	.	.	5%
CC(=C\C(=O)O)/C(=C/c1ccco1)C(=O)O	45µM*	-22%	?	?	0	-5%
C=CCSc1nccc(-c2nn(-c3ccc(C)cc3)ccc2=O)n1	50µM*	-21%	-12%	-10%	0	-2%
Cc1ccc(S(=O)(=O)N2CCN(C(=O)CCc3c[nH]c4ccccc34)CC2)cc1	-1%[59 µM]	.	.	.	.	.
CC(=O)N1CCc2cc(C(=O)CN3CCN(c4ccccn4)CC3)ccc21	20µM*	-18%	.	-9%	-3	50µM*
COc1ccc(C(c2nnnn2Cc2ccc(F)cc2)N2CCN(c3ccc(OC)cc3)CC2)cc1 (centres undefined)	32µM*	-25%	-12%	?	-1	?
CCOc1ccc(-n2c(Cc3ccccc3)nnc2SCc2nc(-c3ccccc3C)no2)cc1	-33%[59 µM]	-14%	-10%	2%	.	.
COc1ccc(-c2cc(-c3ccccc3)nc(SCC(=O)Nc3ncc(C)s3)c2C#N)cc1	?	-22%	-1%	?	-3	14%
COc1ccc(CNC(=S)NCc2ccc(Cl)cc2)cc1OC	28%	.	.	.	3	6%
C=CCn1c(O)c(N=NC(=S)Nc2cccc(OC)c2)c2ccccc21	28µM*	?	?	0%	-7	12%
CCc1ccc(NC(=O)CSC2=Nc3ccccc3C3=NC(CC(=O)NCc4ccccc4)C(=O)N23)cc1 (centres undefined)	4%[59 µM]	?	?	16%	.	.
O=C(N/N=C/c1ccc(O)c(O)c1)c1cccc(S(=O)(=O)N2CCCC2)c1	40µM*	.	.	.	.	.
COc1ccc(N2CCN(C(=O)c3ccc(F)cc3)CC2)c([N+](=O)[O-])c1	-39%	-1%	2%	4%	2	-16%
O=C(CNC(=S)N(CCCN1CCOCC1)Cc1cccs1)NCc1ccccc1Cl	71µM*	.	.	.	.	11%
O=C(Nc1ccc(S(=O)(=O)NC2=NCCCCC2)cc1)c1ccccc1Cl	18%	-5%	-1%	3%	-1	14%
O=C(CCN1C(=O)/C(=C/c2ccco2)SC1=S)Nc1ccc(C(=O)O)c(O)c1	22µM*	.	.	.	4	56µM*
CN(c1ccccc1)c1nc(N)c([N+](=O)[O-])c(NC2CCCCC2)n1	-11%	.	.	.	-2	7%
CCn1c(=O)n(CC)c2cc(N3CCCC3)c(NC(=O)c3cc(Br)ccc3OC)cc21	45µM*	.	.	.	.	?
O=C(CBr)N1CCc2ccccc2C(c2ccccc2)C1 (centres undefined)	32µM*	-5%	-10%	-1%	0	32µM*
